Drawing on PubChem BioAssay (NCI), this text covers growth for 8 compounds.

Test systems include NCI-H23 lung; NCI-H226 lung; NCI-H322M lung; HOP-62 NSCLC; NCI-H460 lung; HOP-92 NSCLC; NCI-H522 lung; A549/ATCC NSCLC; 786-0 renal; COLO 205 colon; DU-145 prostate; K-562 leukemia; MALME-3M melanoma; MDA-MB-231 breast; RXF 393 renal; SF-268 CNS; SF-295 CNS; SF-539 CNS; UACC-257 melanoma; M14 melanoma.
Assay in all cases: NCI-60 one-dose screen, 48 h (100 = growth as untreated, 0 = no growth, -100 = all killed)
Common to all, as to settings: 10 µM unless noted

About 83,000 compounds went through this panel and 20% of them were active in at least one assay; those are over-represented in the sample as a whole.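 A percent growth of 40 corresponds to 60% growth inhibition; 0 means no net growth; -100 means all cells died. Active threshold: below 10.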 Values without a mark were called inactive. Calls of active or inactive are those of the source.

Turning to `CCCCOC(=O)c1ccc(NC(=O)CCl)cc1`, the growth with NCI-H23 lung is 10.4%; in the experiment with NCI-H226 lung, 71%; in the experiment with NCI-H322M lung, 93.7%; with HOP-62 NSCLC, 102%; in the experiment with NCI-H460 lung, 35.8%; with HOP-92 NSCLC it was 27%. Further, the growth was -77.7% (active) in the experiment on NCI-H522 lung; 69.4% in the experiment on A549/ATCC NSCLC; 70.2% in the experiment with 786-0 renal; 68.8% in the experiment on COLO 205 colon; 78.3% with DU-145 prostate; 5.65% (active) in the experiment on K-562 leukemia. In addition, the growth with MALME-3M melanoma is -67.5% (active); in the experiment on MDA-MB-231 breast, 7.83% (active); with RXF 393 renal, 89.5%; with SF-268 CNS, 35.7%; with SF-295 CNS it was 90%; with SF-539 CNS, 69.9%. The results for the growth in the experiment with UACC-257 melanoma and in the experiment on M14 melanoma were 75.5% and 51.2%, respectively.

For `CC(=O)N(CCCCCCN(C(C)=O)C(C)=O)C(C)=O`, the growth is 108% [100 µM] with NCI-H23 lung; 101% [100 µM] with NCI-H226 lung; 108% [100 µM] in the experiment on NCI-H322M lung; 112% [100 µM] with HOP-62 NSCLC; 109% [100 µM] with NCI-H460 lung; 106% [100 µM] in the experiment with HOP-92 NSCLC. Also, the growth in the experiment with NCI-H522 lung is 102% [100 µM]; with A549/ATCC NSCLC it was 106% [100 µM]; in the experiment with 786-0 renal it was 96% [100 µM]; with COLO 205 colon it was 134% [100 µM]; in the experiment with DU-145 prostate, 106% [100 µM]; in the experiment on K-562 leukemia it was 102% [100 µM]. The growth was 107% [100 µM] in the experiment on MALME-3M melanoma; 98% [100 µM] with MDA-MB-231 breast; 112% [100 µM] in the experiment on RXF 393 renal; 104% [100 µM] in the experiment with SF-268 CNS; 110% [100 µM] with SF-295 CNS; 98.3% [100 µM] with SF-539 CNS. Besides, the growth with UACC-257 melanoma is 95.1% [100 µM]; in the experiment with M14 melanoma it was 105% [100 µM].

As for `O=C(O)C1CCCN1C(=O)OCc1ccccc1` (stereo not given), the growth in the experiment with NCI-H23 lung was 104%; in the experiment on NCI-H226 lung it was 108%; in the experiment on NCI-H322M lung, 104%; in the experiment on HOP-62 NSCLC it was 127%; in the experiment on NCI-H460 lung, 102%; in the experiment on HOP-92 NSCLC it was 122%. Also, the growth was 85.6% with NCI-H522 lung; 93.7% with A549/ATCC NSCLC; 106% in the experiment on 786-0 renal; 107% in the experiment on COLO 205 colon; 118% in the experiment on DU-145 prostate; 99.1% in the experiment with K-562 leukemia. Also, the growth with MALME-3M melanoma was 108%; in the experiment on MDA-MB-231 breast, 128%; with RXF 393 renal it was 139%; with SF-268 CNS it was 107%; with SF-295 CNS, 107%; with SF-539 CNS, 107%. Besides, the growth in the experiment on UACC-257 melanoma was 105%; in the experiment with M14 melanoma, 99.1%.

Consider `O=C(c1ccccc1)c1ccc(-c2ccc(O)cc2)cc1`, for which the growth in the experiment on NCI-H23 lung is 66.1%; in the experiment with NCI-H226 lung it was 89.3%; in the experiment on NCI-H322M lung it was 37.8%; with HOP-62 NSCLC, 43%; with NCI-H460 lung it was 43.8%; with HOP-92 NSCLC, 71.7%. In addition, the growth in the experiment on NCI-H522 lung was 25.8%; in the experiment with A549/ATCC NSCLC, 38.6%; in the experiment with 786-0 renal, 72.8%; with COLO 205 colon, 142%; in the experiment on DU-145 prostate, 69.8%; with K-562 leukemia, 90.2%. Further, the growth in the experiment with MALME-3M melanoma is 84%; in the experiment on MDA-MB-231 breast, 55.4%; in the experiment on RXF 393 renal, -4.28% (active); with SF-268 CNS, 67.4%; in the experiment with SF-295 CNS it was 29.6%; in the experiment on SF-539 CNS it was 79.5%. Moreover, the growth with UACC-257 melanoma is 25.3%; in the experiment on M14 melanoma it was 25.8%.

Take `CC(=O)OCC1CCC(COC(C)=O)CC1` (stereo not given): the growth is 95.5% in the experiment with NCI-H23 lung; 105% with NCI-H226 lung; 96.6% in the experiment on NCI-H322M lung; 90.8% in the experiment on HOP-62 NSCLC; 110% with NCI-H460 lung; 125% in the experiment with HOP-92 NSCLC. In addition, the growth is 67.4% in the experiment on NCI-H522 lung; 79.7% in the experiment on A549/ATCC NSCLC; 95.3% in the experiment with 786-0 renal; 120% in the experiment on COLO 205 colon; 102% with DU-145 prostate; 104% with K-562 leukemia. In addition, the growth is 104% with MALME-3M melanoma; 119% in the experiment on MDA-MB-231 breast; 106% in the experiment with RXF 393 renal; 95.1% in the experiment with SF-268 CNS; 99% with SF-295 CNS; 104% in the experiment on SF-539 CNS. The growth was 82.9% in the experiment with UACC-257 melanoma and 111% in the experiment on M14 melanoma.

As for `CCCC(OC(C)=O)c1ccc2c(c1)OCO2` (stereo not given), the growth was 97.7% in the experiment on NCI-H23 lung; 99.4% with NCI-H226 lung; 97.8% with NCI-H322M lung; 98.7% in the experiment with HOP-62 NSCLC; 106% in the experiment with NCI-H460 lung; 104% with HOP-92 NSCLC. The growth with NCI-H522 lung was 103%; with A549/ATCC NSCLC, 104%; in the experiment on 786-0 renal, 100%; in the experiment on COLO 205 colon it was 107%; in the experiment on DU-145 prostate it was 104%; with K-562 leukemia, 99%. Moreover, the growth in the experiment on MALME-3M melanoma was 91.9%; in the experiment on MDA-MB-231 breast it was 113%; in the experiment with RXF 393 renal it was 104%; in the experiment on SF-268 CNS, 102%; with SF-295 CNS, 105%; with SF-539 CNS it was 105%. Moreover, the growth in the experiment with UACC-257 melanoma was 94.9%; in the experiment with M14 melanoma, 102%.

`O=C(O)c1ccccc1Cc1ccc2c(c1)CCCC2`: the growth in the experiment on NCI-H23 lung was 100%; in the experiment on NCI-H226 lung, 92.5%; in the experiment with NCI-H322M lung it was 99.2%; in the experiment on HOP-62 NSCLC, 111%; in the experiment on NCI-H460 lung it was 106%; with HOP-92 NSCLC, 107%. In addition, the growth with NCI-H522 lung is 98.3%; with A549/ATCC NSCLC, 94.9%; in the experiment on 786-0 renal, 107%; with COLO 205 colon it was 112%; in the experiment on DU-145 prostate, 118%; in the experiment on K-562 leukemia, 106%. Moreover, the growth is 108% in the experiment on MALME-3M melanoma; 95% with MDA-MB-231 breast; 105% in the experiment with RXF 393 renal; 99.5% with SF-268 CNS; 116% in the experiment with SF-295 CNS; 110% in the experiment on SF-539 CNS. In addition, the values for the growth in the experiment with UACC-257 melanoma and with M14 melanoma were 100% and 110%, respectively.

Regarding `CCOC(=O)c1c[nH][nH]c1=O`, the growth in the experiment with NCI-H23 lung was 93.4%; in the experiment on NCI-H226 lung it was 101%; in the experiment on NCI-H322M lung, 122%; with HOP-62 NSCLC, 89.2%; with NCI-H460 lung, 106%; with HOP-92 NSCLC it was 111%. In addition, the growth in the experiment on NCI-H522 lung is 103%; with A549/ATCC NSCLC, 125%; in the experiment on 786-0 renal, 94.3%; in the experiment on COLO 205 colon, 124%; in the experiment with DU-145 prostate, 117%; with K-562 leukemia, 116%. Moreover, the growth was 129% in the experiment with MALME-3M melanoma; 108% with MDA-MB-231 breast; 110% in the experiment on RXF 393 renal; 110% in the experiment on SF-268 CNS; 112% in the experiment on SF-295 CNS; 94.9% in the experiment with SF-539 CNS. The growth is 59.1% in the experiment with UACC-257 melanoma and 96.5% in the experiment with M14 melanoma.
